# Rows were chosen to be rich in hits. Some 2.7% of all compounds tested hit in one or more screens of this group.
# Tau fibril FP = inhibitors of human tau fibril formation; P10636; K18 P301L tau heparin fibrillization, Alexa594 FP, 6 h; Potency, µM (top dose mostly 57.7 µM), actives largely listed as inhibitors; 280,000 tested, 0.39% active; AID 1468; note: nearly all actives have a fitted effect of over 55% in size
# Target sequence (P10636 561-689 P618L limits assumed): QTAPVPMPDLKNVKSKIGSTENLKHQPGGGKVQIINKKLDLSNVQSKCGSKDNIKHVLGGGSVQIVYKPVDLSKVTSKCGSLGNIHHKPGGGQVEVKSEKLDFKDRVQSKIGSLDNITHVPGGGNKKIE
#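 Human tau K18 […] P301L fragment, 15 uM unlabeled plus 0.24 uM Alexa 594-labeled tau (final), with compound and 20 uM heparin in 100 mM sodium acetate pH 7; 6 hr at 37 C, then Alexa 594 FP read.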
# FBPA coupling cs = coupling enzyme interference in Giardia aldolase counter-screen | coupling enzyme system counterscreen, AmpLite Red fluorescence | activity change, negative = inhibition, % at 58.2 µM, hits read low | 290,000 tested, 0.67% active | AID 2472; in the data active = activity change below about -30%
#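 Final compound at 57.5 uM, incubated 10 min at RT with coupling enzyme reagent (glyceraldehyde-3-phosphate), then 20 min with substrate and AmpLite Red detection. Fluorescence read at 525/598 nm; tests interference with the coupling assay, not aldolase inhibition.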
# Tau fluor counter = counter-screen for tau fibril formation inhibitors; tau K18 P301L Alexa594 fluorescence, heparin fibrillization; Potency, µM (titrated, usually from 57.7 µM); 280,000 tested, 0.93% active; note: nearly all actives have a fitted effect of over 55% in size
#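 Human K18 P301L tau (15 uM unlabeled plus 0.24 uM Alexa 594-labeled, final) in 100 mM sodium acetate pH 7 was mixed with compound and 20 uM heparin and incubated 6 hr at 37 C.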
# Tau fibril ThT = tau fibrillization inhibition (ThT binding). P10636. recombinant tau K18 P301L, heparin-induced fibrillization, ThT fluorescence. Potency, µM (series often up to 57.4 µM), hits mostly inhibitors. 270,000 tested, 2.1% active. AID 1460; note: nearly all actives have a fitted effect of over 55% in size
#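 Using a mix of unlabeled (15 uM) and Alexa 594-labeled (0.24 uM) tau K18 P301L, heparin-triggered fibrillization over 6 hr at 37 C was scored by ThT fluorescence.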
# Hits are given with their value; n = inactive; u = inconclusive; x = no result given; [ ] = another dose, or the depositor's remark. Unless noted, calls come from the whole dose curve; as a rule, active = well fitted curve in the direction sought with a large enough effect; inconclusive = small, poorly fitted or top-dose-only effect, or another doubt; inactive = no such curve, though single readings can be large; an effect the other way counts as inactive or inconclusive.
SMILES,Tau fibril FP,FBPA coupling cs,Tau fluor counter,Tau fibril ThT
Cc1ccc(C(=O)Nc2ncc([N+](=O)[O-])s2)cc1,x,n,x,x
O=C1NCCCc2c1oc1ccc(O)cc21,n,n,n,n
CCCCC(CC)Cn1c(O)c(/C=C2\C=NN=C2c2ccccc2)sc1=S (stereo not drawn),18µM,n,n,n
O=C1/C(=C/c2cccs2)SC(=S)N1c1ccccc1,n,n,n,n
Cc1ccc(C(=O)O/N=C\c2ccc(N3CCCCC3)c([N+](=O)[O-])c2)cc1,n,n,n,4.47µM
Cc1ccnc(Nc2nc(-c3c(C)nc4sccn34)cs2)c1,n,n,14µM[quencher],7.9µM
COC(=O)C1=C(C(=O)OC)SC2(S1)C(C(=O)OC)=C(C(=O)OC)SC1=C2c2cc(C)cc(C)c2NC1(C)C,u,n,u,14µM
CCOC(=O)c1c(NC(=O)c2ccccc2Cl)sc2c1CCc1ccccc1-2,n,n,n,u
CCN(Cc1ccccc1)C(=O)c1nc(-c2cccc(F)c2)n2c1CCCCC2,n,x,n,n
COc1ccc(CNc2nc3ccc(C)cc3s2)c(OC)c1OC,x,n,x,x
O=C(Nc1ccc(Cl)cc1)Nc1ccc2c(c1)N1CCN=C1S2,n,n,14µM[quencher],n
O=[N+]([O-])c1ccccc1-c1ccc(C(=S)N2CCCC2)o1,u,-43,u,16µM
C#CCN(Cc1ccco1)C(=O)c1cc(COc2ccc(F)cc2Cl)on1,n[2.34 µM],n,n,12.6µM
CCN(c1ccccc1)S(=O)(=O)c1nnc(NC(=O)c2cccs2)s1,u,x,n,2.2µM
Oc1ccccc1N=Nc1nc(-c2ccccc2)c(-c2ccccc2)[nH]1,n,n,11µM[quencher],4.5µM
COc1cc(NC(=O)Cn2nc3c(cc2=O)CC(C)CC3)cc(OC)c1OC (stereo not drawn),n,x,n,n
COc1ccc(N=Nc2nc(-c3ccccc3)c(-c3ccccc3)[nH]2)cc1,n,n,u,4µM
O=C1/C(=C/c2ccccc2)Nc2ccccc21,n,n,n,13µM
COc1ccc(CC(=O)Nc2ccc3nc(Nc4cccc(Cl)c4)cc(C)c3c2)cc1OC,u,x,2.51µM[quencher],u
CCOC(=O)N=Nc1c2ccccc2c2nc3no[nH]c3nc12,u,-51,n,u
COc1cccc2sc(NN)nc12,u,n,28µM[quencher],u
CCOC(=O)C1=C(C)N=c2s/c(=C3\C(=O)Nc4ccccc43)c(=O)n2C1c1ccc2c(c1)OCO2 (stereo not drawn),u,n,u,17.8µM
O=C1C=CC(=O)C2=C1C1c3ccccc3C2c2ccccc21,35.5µM,n,u,20µM
CCOC(=O)Cc1csc(-n2sc3ccccc3c2=O)n1,28µM,n,u,28µM
COc1ccc([C@]23Cc4cc(OC)c(OC)cc4C(O2)C2=C(CC4(CCCCC4)OC2=O)O3)cc1,x,n,x,x
SMILES,Tau fibril FP,FBPA coupling cs,Tau fluor counter,Tau fibril ThT
Cc1ccc(-n2c(N)c(C(=O)N3CCN(C)CC3)sc2=S)cc1,u,-33.9,n,u
COc1ccc(/C=N/Nc2nc(=O)[nH]nc2C)cc1[N+](=O)[O-],n,n,n,u
COCCn1c(=O)c(-c2cccs2)nc2cnc(Nc3ccccc3)nc21,x,n,x,x
Cc1cc(C)c(-c2n[nH]c3c2C(c2ccccc2F)N(Cc2ccco2)C3=O)c(O)c1 (stereo not drawn),n,x,u,u
CCOc1ccc(C(=O)N/N=C(/C)C2C(=O)c3ccccc3C2=O)cc1,n,n,n,1.8µM
O=[N+]([O-])c1ccc(O)c(C=Nc2cccc3ccccc23)c1,x,n,x,x
Cc1ccc(S(=O)(=O)NN2C(=O)/C(=C/c3ccccn3)SC2=S)cc1,n,n,n,u
O=C(COC(=O)[C@H](Cc1c[nH]c2ccccc12)NC(=O)c1ccc(Cl)cc1)Nc1ccc2c(c1)OCO2,n,n,8.91µM[quencher],u
O=c1c2ccccc2nc(/C=C/c2c[nH]c3ccccc23)n1CCO,u,n,20µM[quencher],u
CC(C)(C)N=C1SCC(C)(/C=N/O)S1 (stereo not drawn),u,n,n,25µM
CCN(c1ccccc1)S(=O)(=O)c1nnc(NC(=O)COc2ccc(OC)cc2)s1,n,x,n,u
Cn1c2c(c(=O)n(C)c1=O)C(c1ccccc1Cl)C(C#N)=C(N)O2 (stereo not drawn),u,n,n,x
COc1ccc(C(=O)c2oc3ccc(OC)cc3c2N)cc1,n,n,14µM[quencher],11µM
CC(=O)N1CC=CC1(CC(C)C)C(=O)NCc1ccccn1 (stereo not drawn),n,n,n,n
CC(=O)CC1OC(=O)C(Br)=C1NCc1ccccc1 (stereo not drawn),u,n,n,8.9µM
N#C/C(=N\Nc1ccc(Cl)cc1)C(N)=S,n,n,n,x
Cc1ccccc1OCc1ccc(-c2nc(C#N)c(N3CCN(c4cccc(Cl)c4)CC3)o2)o1,n,x,n,n
CCOC(=O)c1nc(Nc2ccc(N3CCC(C)CC3)cc2)c2ccccc2n1,n,n,11.2µM[quencher],u
CCc1ccccc1N(C)C(=O)Cn1cnc2sc(C)c(S(=O)(=O)N3CCN(c4ncccn4)CC3)c2c1=O,n,x,n,n
COC(=O)C1=C(O)/C(=C\c2ccc(CNS(=O)(=O)c3ccc(Cl)cc3)o2)N=C1C,n,n,n,u
Cc1ccc(C(=O)c2oc3ccccc3c2NC(=O)c2cc(-c3ccc(Cl)cc3)on2)cc1,n,x,n,n
COc1cccc(NC(=S)Nc2ccc(O)cc2)c1,u,n,u,17.8µM
O=S(=O)(c1ccccc1)N1N=C(c2ccc(Br)cc2)CC1c1ccco1 (stereo not drawn),x,n,x,x
COc1cc(OC)cc(C(=O)Nc2ccc3oc(-c4ccc(Cl)cc4)nc3c2)c1,u,x,n,u
CCCCNC(=O)c1ccc2nc(-c3ccco3)c(-c3ccco3)nc2c1,u,-39,u,16µM
SMILES,Tau fibril FP,FBPA coupling cs,Tau fluor counter,Tau fibril ThT
CC1=Nc2ccccc2/C1=C\c1nc(-c2ccccc2)oc1O,u,n,7.94µM[quencher],5.01µM
COc1ccc(Nc2cc(C(=O)NCCCN3CCN(c4ccccc4F)CC3)c3ccccc3n2)c(OC)c1,n,x,7.08µM[quencher],u
CC(C)CNc1cc(NC2CCCCC2)c2c3c(onc13)-c1ccccc1C2=O,n,x,u,u
COc1ccc(C(=O)Nc2nc(-c3nnn(-c4ccc(F)cc4F)c3C)ns2)cc1,u,x,n,n
C[C@H]1C(c2cccc(Cl)c2)=NN(c2ccccc2)[C@@H]1CO,n,n,15.8µM[quencher],u
Clc1ccc(Nc2ccc(NCc3ccccc3)nn2)cc1,n,n,13µM[quencher],u
CN(C)/C=C/C(=O)c1ccc([N+](=O)[O-])c(CS(=O)(=O)c2ccc(Cl)cc2)c1,x,n,x,x
CCCNC(=O)c1ccc2nc(-c3ccccc3)c(-c3ccccc3)nc2c1,n,n,n,n
COc1cccc(-c2ccc3ncnc(Nc4ccccc4)c3c2)c1,x,n,x,x
Cc1ccc(S(=O)(=O)c2[nH]c(-c3ccccc3)nc2SCC(=O)O)cc1,n,x,n,n
COc1cc(/C=N/Nc2nc(=O)[nH]nc2C)cc([N+](=O)[O-])c1O,n,n,n,14µM
